From PubChem
This is a sample that favours compounds with a hit; in the whole collection about 7.7% have one here.
FMDV inh – blocks foot and mouth disease virus. Potency, µM (highest dose often 57.9 µM), most hits filed as inhibitors. actives 1.2% (n = 410,000). AID 1159524. FMDV antiviral cell-based qHTS; calls by dose curve; tested in HEK293T cells; further: read-out not given here; nearly all actives have a fitted effect of over 45% in size
FBPA Giardia inh – inhibitors of Giardia lamblia fructose-1,6-bisphosphate aldolase | purified Giardia FBPA | Potency, µM (series often up to 59.6 µM), usual class: inhibitors | actives 0.71% (n = 290,000); further: nearly all actives have a fitted effect of over 55% in size
Target sequence (A8B2U2 whole entry, looked up): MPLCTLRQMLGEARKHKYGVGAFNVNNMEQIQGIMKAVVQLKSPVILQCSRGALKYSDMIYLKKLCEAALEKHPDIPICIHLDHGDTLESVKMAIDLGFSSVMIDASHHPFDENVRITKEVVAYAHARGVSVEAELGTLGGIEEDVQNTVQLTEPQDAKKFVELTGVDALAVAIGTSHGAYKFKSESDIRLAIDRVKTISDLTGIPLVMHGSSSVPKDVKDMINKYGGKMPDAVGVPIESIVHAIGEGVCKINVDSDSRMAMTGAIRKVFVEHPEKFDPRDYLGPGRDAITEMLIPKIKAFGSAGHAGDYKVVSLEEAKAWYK
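40 nM FBPA preincubated 10 min at RT with compound (up to 57.5 uM final), then substrate plus GAPDH/TPI/NAD/arsenate coupling and diaphorase/resazurin added. Fluorescence read after 20 min at RT, 525/598 nm.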
HCMV antiviral – human cytomegalovirus inhibition. HFF cells, HCMV-luciferase reporter, 72 h; hits give low values. activity change, negative = inhibition, % at 57.5 µM. actives 4.5% (n = 410,000); in the data active means activity change below about -60%; inconclusive means no clear call, values can overlap the other calls; inactive means above about -39%
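HFF cells seeded 16 h at 37C, treated with compounds, infected with luciferase-reporter HCMV at MOI 1 PFU/cell; luciferase read at 72 h post infection, normalized to buffer-only and Salinomycin controls.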
Sm TGR block – inhibitors of Schistosoma mansoni thioredoxin glutathione reductase | actives 3% (n = 360,000) | purified TGR, DTNB reduction, TNB absorbance 405 nm | Potency, µM (doses to about 114 µM), usual class: inhibitors | AID 485364; further: nearly all actives have a fitted effect of over 60% in size
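First, TGR (20 nM dispensed) and NADPH were mixed with compound. Second, a 15 min room-temperature incubation followed. Third, further NADPH and then DTNB were added to start the reaction. Finally, TNB absorbance was monitored kinetically.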
RE007 growth inh – less growth of the S. pombe RE007 Vpr strain | S. pombe RE007 Vpr strain, BacTiter-Glo ATP luminescence, 24 h | Potency, µM (top dose mostly 92.2 µM), usual class: inhibitors | actives 0.21% (n = 360,000) | AID 651644; active means well fitted falling curve with a large enough effect; inconclusive means small, poorly fitted or top-dose-only effect; inactive means no such curve, though single readings can be large or run the other way; further: nearly all actives have a fitted effect of over 50% in size
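Fission yeast RE007 carrying one integrated HIV-1 vpr copy, seeded at OD 0.01 in PMG+AL medium with 23 nL pinned compound. Grown 24 h at 30 degrees; viability read by BacTiter-Glo luminescence after 5 min.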
Tb PYK inh – T. brucei pyruvate kinase inhibition. actives 0.12% (n = 410,000). TbPYK enzyme, Kinase-Glo Plus ATP luminescence, 45 min. AID 624173. Potency, µM (series often up to 76.8 µM), actives largely listed as inhibitors; further: nearly all actives have a fitted effect of over 50% in size
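TbPYK + substrate in 50 mM TEA pH 7.2, 100 mM KCl, 10 mM MgCl2, 0.05% BSA, 0.01% Tween-20; cpd pinned; ADP 130 uM final; 45 min RT; Kinase-Glo Plus 10 min; luminescence endpoint.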
Each line names hits and unclear results; the compound was inactive in the other large screens. Unless noted, the call rests on the fitted dose curve; in most records, active means well fitted curve in the direction sought with a large enough effect; inconclusive means small, poorly fitted or top-dose-only effect, or another doubt; inactive means no such curve, though single readings can be large; an effect the other way counts as inactive or inconclusive.

COc1ccc(C(=O)NCC2CCCO2)cc1S(=O)(=O)N1CCCc2ccccc21 (stereo not given)	none
Cc1ccc(Cc2c(C)nc3nc(SCC(=O)NCCN4CCCCCC4)nn3c2C)cc1	none (no result: FMDV inh, FBPA Giardia inh, Sm TGR block, RE007 growth inh, Tb PYK inh)
CCOC(=O)c1sc(N(Cc2ccccc2)C(=O)COC(=O)c2ccccc2O)nc1C	none
O=c1[nH]c(-c2ccccc2)cn1C1CCN(Cc2ccc(-c3nc4ccc(Br)cc4nc3-c3ccccc3)cc2)CC1	none (no result: FMDV inh, FBPA Giardia inh, Sm TGR block, RE007 growth inh, Tb PYK inh)
COCCNc1nc(CSc2ccccc2)nc2sc(C)c(C)c12	HCMV antiviral -70
CN(C)Cc1ccccc1-c1nc(N(C)Cc2ccco2)c2ccccc2n1	none (no result: HCMV antiviral, Sm TGR block, RE007 growth inh, Tb PYK inh)
O=C(CSc1ccccn1)N1CCN(c2cccc(Cl)c2)CC1	HCMV antiviral -73, RE007 growth inh inconclusive
CC(C)c1cccc(-c2nc3c(NC4CCC(O)CC4)nccc3[nH]2)c1 (stereo not given)	none (no result: FMDV inh, FBPA Giardia inh, Sm TGR block, RE007 growth inh, Tb PYK inh)
Cc1ccc2c(C)nc(Nc3nc(CSc4nnnn4-c4ccccc4)cc(=O)[nH]3)nc2c1	HCMV antiviral -101
CC/C(=N/N=C(/CC)c1ccc(O)cc1)c1ccc(O)cc1	HCMV antiviral -99 (no result: FBPA Giardia inh, Sm TGR block)
Cc1ccc2cccc(OCC(=O)Nc3cccc(S(=O)(=O)N4CCCC4)c3)c2n1	FMDV inh 40µM, RE007 growth inh inconclusive (no result: FBPA Giardia inh)
CN1c2c(nc(N)[nH]c2=O)NCC1CNc1ccc(C(=O)NC(CCC(=O)O)C(=O)O)cc1 (stereo not given)	none (no result: FMDV inh, FBPA Giardia inh, HCMV antiviral, Sm TGR block, RE007 growth inh)
Cc1cc(C)nc(NC(=S)NC(=O)c2ccccc2F)n1	none (no result: FBPA Giardia inh, Sm TGR block)
CCCCNC(=O)c1cccc2c(=O)c(C)c(-c3ccccc3)oc12	HCMV antiviral -68
Cc1ccc(NC(=O)CCc2ccccc2)cc1C	none (no result: FBPA Giardia inh, Sm TGR block)
Cc1cc(C)c2c(=O)c3c(oc2c1)C(=O)N(Cc1ccco1)C3c1ccccc1F (stereo not given)	none (no result: FBPA Giardia inh, RE007 growth inh)
COc1ccccc1-c1cc(NC(=O)COc2ccccc2Cl)n(-c2ccccc2)n1	none (no result: FBPA Giardia inh, RE007 growth inh)
Fc1ccc(Nc2c3c(nc4ccccc24)CCC3)cc1	HCMV antiviral -63.9
Cc1ncc(CN2CCCC(C(=O)c3cccc(OC(C)C)c3)C2)s1 (stereo not given)	FMDV inh inconclusive, HCMV antiviral -68.8
COc1ccccc1Oc1nc2c(c(=O)n(Cc3ccccc3F)c(=O)n2C)n1C	Sm TGR block 2.8µM
COc1ccc(OC)c(-c2cc(Cl)c3c(c2)CC(CNC(=O)C(C)N2CCOCC2)O3)c1 (stereo not given)	none (no result: FBPA Giardia inh, HCMV antiviral, Sm TGR block, RE007 growth inh, Tb PYK inh)
CCCN(C(=O)c1cc(-c2ccco2)nc2ccccc12)c1c(N)n(Cc2ccccc2)c(=O)[nH]c1=O	Sm TGR block 8.91µM (no result: FBPA Giardia inh)
COc1ccc(C(=O)C2CCCN(Cc3cnc(N4CCOCC4)s3)C2)cc1F (stereo not given)	FMDV inh inconclusive
COC(=O)c1ccc(S(=O)(=O)N2CCCN(Cc3ccc(F)cc3)CC2)n1C	FMDV inh inconclusive, HCMV antiviral -64, Sm TGR block inconclusive
CCN1CCN(C(=O)C2COc3ccccc3O2)CC1 (stereo not given)	Sm TGR block 22.4µM (no result: FBPA Giardia inh)
Cc1ccc(-n2nc3c(=O)n(C(C)C(=O)NCCC4=CCCCC4)nc(C)c3c2C)cc1 (stereo not given)	FMDV inh 14µM, HCMV antiviral -61
CCOc1ccccc1-c1ccc(C(=O)O)s1	none (no result: FMDV inh, HCMV antiviral, Sm TGR block, RE007 growth inh, Tb PYK inh)
CC1=C(C(=O)O)N2C(=O)C(NC(=O)C(N)C3=CCC=CC3)C2SC1 (stereo not given)	FBPA Giardia inh 7.9µM (no result: HCMV antiviral, Sm TGR block, RE007 growth inh, Tb PYK inh)
CCOc1ccc(CCNC(=O)c2cc(=O)[nH]c3ccc(S(=O)(=O)N4CCCCC4)cc23)cc1OCC	none (no result: FBPA Giardia inh, RE007 growth inh)
CSCCC1c2cccn2-c2ccccc2N1C=Nc1c(C)cccc1C (stereo not given)	none (no result: FMDV inh, FBPA Giardia inh, Sm TGR block, RE007 growth inh, Tb PYK inh)
CCN(CC)c1ccc(/C=C(\C#N)C(=O)c2ccc(Br)cc2)cc1	HCMV antiviral -65, RE007 growth inh inconclusive
COc1cc(CN2CCN(S(=O)(=O)c3ccccc3)CC2)cc(OC)c1O	Sm TGR block 4.5µM (no result: FBPA Giardia inh, RE007 growth inh)
